According to PubChem BioAssay (NCATS):
Inconclusive results are not listed. More than one record can exist for a structure, and the calls need not agree. Active and inactive are the calls of the source. The call rests on the fitted dose curve; in most records, active means well fitted curve in the direction sought with a large enough effect; inconclusive means small, poorly fitted or top-dose-only effect, or another doubt; inactive means no such curve, though single readings can be large; an effect the other way counts as inactive or inconclusive.

Target: Voltage-gated inwardly rectifying potassium channel KCNH2 (Homo sapiens) (UniProt Q12809)
Sequence (Q12809 whole entry, looked up): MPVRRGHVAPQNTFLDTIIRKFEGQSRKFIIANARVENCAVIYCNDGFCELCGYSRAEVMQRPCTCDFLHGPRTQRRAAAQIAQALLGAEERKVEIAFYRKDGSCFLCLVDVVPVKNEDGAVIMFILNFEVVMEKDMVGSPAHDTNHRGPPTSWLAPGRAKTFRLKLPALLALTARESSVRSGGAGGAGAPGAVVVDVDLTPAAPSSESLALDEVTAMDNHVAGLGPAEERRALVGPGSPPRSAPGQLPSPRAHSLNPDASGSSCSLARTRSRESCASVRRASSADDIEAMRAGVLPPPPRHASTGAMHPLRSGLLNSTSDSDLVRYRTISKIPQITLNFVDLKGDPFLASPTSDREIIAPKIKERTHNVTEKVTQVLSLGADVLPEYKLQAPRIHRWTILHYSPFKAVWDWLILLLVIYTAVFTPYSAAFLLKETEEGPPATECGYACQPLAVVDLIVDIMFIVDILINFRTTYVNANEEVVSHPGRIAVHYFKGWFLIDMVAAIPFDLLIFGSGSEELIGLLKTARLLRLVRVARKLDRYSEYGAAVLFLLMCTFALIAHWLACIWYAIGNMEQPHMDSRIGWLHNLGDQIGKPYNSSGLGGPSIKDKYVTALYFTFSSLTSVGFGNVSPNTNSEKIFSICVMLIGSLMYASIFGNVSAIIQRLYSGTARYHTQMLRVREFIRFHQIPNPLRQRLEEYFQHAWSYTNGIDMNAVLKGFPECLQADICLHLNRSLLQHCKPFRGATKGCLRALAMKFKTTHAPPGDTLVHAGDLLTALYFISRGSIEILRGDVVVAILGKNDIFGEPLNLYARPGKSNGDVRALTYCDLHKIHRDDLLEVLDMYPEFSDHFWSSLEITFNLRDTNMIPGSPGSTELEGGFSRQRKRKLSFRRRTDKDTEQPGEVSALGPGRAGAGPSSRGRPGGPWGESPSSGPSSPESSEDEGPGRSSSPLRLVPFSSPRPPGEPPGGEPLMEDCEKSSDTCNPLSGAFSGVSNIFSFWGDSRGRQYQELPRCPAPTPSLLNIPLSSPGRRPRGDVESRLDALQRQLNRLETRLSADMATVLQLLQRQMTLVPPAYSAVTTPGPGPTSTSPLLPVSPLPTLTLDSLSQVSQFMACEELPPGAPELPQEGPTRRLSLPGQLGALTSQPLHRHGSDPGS
Assay: qHTS Assay for Small Molecule Inhibitors of the Human hERG Channel Activity (AID 588834);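 further: lower thallium flux fluorescence means stronger hERG block; nearly all actives have a fitted effect of over 50% in size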; further: potency means the concentration at half of the fitted maximal effect; on activity change, negative = inhibition: top concentration of the series differs between compounds; on the % scale 0 is the no-effect control and ±100 the full control effect
Details: U2OS BacMam hERG, FluxOR thallium flux fluorescence; series mostly up to 46.1 µM; activity change, negative = inhibition: at the top concentration
Method in brief: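 Step 1: BacMam hERG transduction of U2OS, 4 hrs RT. Step 2: overnight 37 °C, plate 2000 cells/well, 4 hr. Step 3: FluxOR load, compound 10 min, stimulate, read fluorescence.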

| Structure (SMILES) | activity change, negative = inhibition | Potency |
| --- | --- | --- |
| [S]=[Sb](=[S])[S][Sb](=[S])=[S] | -4.06% (inactive) | – |
| CC(C)CCC(=O)O[C@H]1CC[C@H]2[C@@H]3CCC4=CC(=O)CC[C@]4(C)[C@H]3CC[C@]12C | – | 25.1 µM (active) |
| C[N+]1(C)[C@@H]2CC(OC(=O)[C@H](CO)c3ccccc3)C[C@H]1[C@H]1O[C@@H]12 (stereo not given in full) | -3.04% (inactive) | – |
| Cc1ccccc1-n1c(C)nc2ccccc2c1=O | 5.91% (inactive) | – |
| [N-]=[N+]=CC(=O)OCC(N)C(=O)O (stereo not given) | 30.8% (inactive) | – |
| C[N+]1(C)CCCCC1COC(=O)C(O)(c1ccccc1)c1ccccc1 (stereo not given) | -1.79% (inactive) | – |
| CCCCC[C@@H](O)C1C(=O)OC(C)[C@H](O)/C=C/C=C/C=C/C=C/C=C(\C)C(O)C(O)C(O)C[C@H](O)C[C@H](O)C[C@H](O)C[C@H](O)C[C@@H]1O (stereo not given in full) | 18.6% (inactive) | – |
| [H+].[H+].[Hg+2].[O-]B([O-])[O-].[c-]1ccccc1 | – | 10 µM (active) |
| N#CC1(N2CCCCC2)CCCCC1 | -12.8% (inactive) | – |
| FC(F)OC(F)(F)C(F)Cl (stereo not given) | -9.7% (inactive) | – |
| S=C(S)N1CCNCC1 | -4.1% (inactive) | – |
| C[C@@H]([C@H](O)c1ccccc1)N(C)C | -1.1% (inactive) | – |
| C[C@@H](CO)NC(=O)[C@@H]1C=C2c3cccc4[nH]cc(c34)C[C@H]2N(C)C1 | 2.58% (inactive) | – |
| C#CCN1CC(=O)N(COC(=O)C2C(C=C(C)C)C2(C)C)C1=O (stereo not given) | 5.66% (inactive) | – |
| O=C1C[C@@H]2OCC=C3CN4CC[C@]56c7ccccc7N1[C@H]5[C@H]2[C@H]3C[C@H]46 (tested in a mixture with another compound) | – | 25.1 µM (active) and inactive |
| Cc1cc(C)cc(C(=O)OC2C[C@H]3CC[C@@H](C2)N3C)c1 (stereo not given in full) | – | 3.98 µM (active) |
| CC(C)(O)[C@@H]1[C@H]2OC(=O)[C@@H]1[C@]1(O)C[C@H]3O[C@]34C(=O)O[C@H]2[C@]14C | 3.68% (inactive) | – |
| CNC1(c2ccccc2Cl)CCCCC1=O (stereo not given) | – | inactive |
| CN(C)CCCCCCN(C)C (tested in a mixture with another compound) | 15.1% (inactive) | – |

| Structure (SMILES) | activity change, negative = inhibition | Potency |
| --- | --- | --- |
| C[C@@H](Cc1ccccc1)N(C)C | 12.5% (inactive) | – |
| COc1ccc2c3c1O[C@H]1[C@@H](O)C=C[C@H]4[C@@H](C2)NCC[C@@]341 | 0.737% (inactive) | – |
| CCNCC(O)c1cccc(O)c1 (stereo not given) | -7.21% [at 20.6 µM] (inactive) | – |
| CCON=O | 12.1% (inactive) | – |
| CCNC1(c2cccs2)CCCCC1=O (stereo not given) | 10.3% [at 20.6 µM] (inactive) | – |
| O=C(OCCN1CCCCC1)C(O)(c1ccccc1)c1ccccc1 | – | 11.2 µM (active) |
| Clc1ccc(C(Cn2ccnc2)OCc2csc3c(Cl)cccc23)c(Cl)c1 (stereo not given) | – | 3.98 µM (active) |
| C=CC[C@]1(O)CC[C@H]2[C@@H]3CCC4=CCCC[C@@H]4[C@H]3CC[C@@]21C | -15.7% (inactive) | – |
| CCOc1ccc2c3c1O[C@H]1[C@@H](O)C=C[C@H]4[C@@H](C2)N(C)CC[C@@]341 | -1.99% (inactive) | – |
| CCOC(=O)/C=C(C)/C=C/C[C@@H](C)CCCC(C)C | 15.8% (inactive) | – |
| OC[C@@H](O)[C@H]1O[C@@H]2O[C@H](C(Cl)(Cl)Cl)O[C@@H]2[C@H]1O | 4.49% (inactive) | – |
| O=P(O)(O)C(Cl)(Cl)P(=O)(O)O | 5% (inactive) | – |
| [2H]C([2H])([2H])[C@H](N)Cc1ccccc1 | 1.13% (inactive) | – |
| COc1cc2c(cc1OC)[C@@]13CCN4CC5=CCO[C@H]6CC(=O)N2[C@H]1[C@H]6[C@H]5C[C@H]43 | -12.5% (inactive) | – |
| C=CCN1CC[C@]23c4c5ccc(O)c4O[C@H]2[C@@H](O)C=C[C@H]3[C@H]1C5 | 21.9% (inactive) | – |
| CC1CCC(C(C)C)C(OC(=O)c2ccccc2N)C1 (stereo not given) | -9.37% (inactive) | – |
| CCC1(CC)C(=O)NC(=O)N(C)C1=O | 8.79% (inactive) | – |
| NCC(O)c1cccc(O)c1 (stereo not given) | 2.84% (inactive) | – |

Target: Luciferin 4-monooxygenase (Photinus pyralis) (UniProt P08659)
Sequence (P08659 whole entry, looked up): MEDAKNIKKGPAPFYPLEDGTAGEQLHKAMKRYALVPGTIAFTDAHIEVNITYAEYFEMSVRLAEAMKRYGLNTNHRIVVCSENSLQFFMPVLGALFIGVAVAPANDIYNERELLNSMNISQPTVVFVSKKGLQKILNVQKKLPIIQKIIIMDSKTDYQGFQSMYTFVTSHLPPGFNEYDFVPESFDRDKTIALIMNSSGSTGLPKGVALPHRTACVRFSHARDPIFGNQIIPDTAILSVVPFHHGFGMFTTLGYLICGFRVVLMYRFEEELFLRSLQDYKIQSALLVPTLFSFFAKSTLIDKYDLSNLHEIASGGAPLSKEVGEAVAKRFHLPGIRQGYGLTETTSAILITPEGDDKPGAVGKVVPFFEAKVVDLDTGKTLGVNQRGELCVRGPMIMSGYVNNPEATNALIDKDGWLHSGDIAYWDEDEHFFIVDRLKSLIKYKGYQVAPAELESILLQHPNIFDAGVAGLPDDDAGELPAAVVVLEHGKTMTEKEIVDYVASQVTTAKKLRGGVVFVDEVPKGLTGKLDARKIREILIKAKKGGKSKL
Assay: Biochemical firefly luciferase enzyme assay for NPC (AID 624030);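 further: purified P. pyralis luciferase at 10 nM with luciferin and ATP substrate; 0% = DMSO and -100% = full luciferase inhibition by PTC124 control; nearly all actives have a fitted effect of over 70% in size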
Details: purified P. pyralis luciferase, luminescence, 5 min; series mostly up to 58.6 µM; activity change, negative = inhibition: at the top concentration
Method in brief: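 Counter-screen for direct inhibition of the luciferase enzyme by approved-drug library compounds, run at 10 nM enzyme in 50 mM Tris acetate (final). Luminescence was read within 5 min of enzyme-buffer addition and normalized to PTC124 versus DMSO (0%).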

| Structure (SMILES) | activity change, negative = inhibition | Potency |
| --- | --- | --- |
| [N-]=[N+]=CC(=O)OCC(N)C(=O)O (stereo not given) | -3.44% (inactive) | – |
| C[N+]1(C)CCCCC1COC(=O)C(O)(c1ccccc1)c1ccccc1 (stereo not given) | 3.98% (inactive) | – |
| N#CC1(N2CCCCC2)CCCCC1 | 0.106% (inactive) | – |
| FC(F)OC(F)(F)C(F)Cl (stereo not given) | 0.201% (inactive) | – |
| S=C(S)N1CCNCC1 | 2.73% (inactive) | – |
| CNC1(c2ccccc2Cl)CCCCC1=O (stereo not given) | – | inactive |
| CCON=O | 1.59% (inactive) | – |
| O=C(OCCN1CCCCC1)C(O)(c1ccccc1)c1ccccc1 | 0.818% (inactive) | – |
| CCOc1ccc2c3c1O[C@H]1[C@@H](O)C=C[C@H]4[C@@H](C2)N(C)CC[C@@]341 | 0.209% (inactive) | – |
| O=P(O)(O)C(Cl)(Cl)P(=O)(O)O | -0.943% (inactive) | – |
| C=CCN1CC[C@]23c4c5ccc(O)c4O[C@H]2[C@@H](O)C=C[C@H]3[C@H]1C5 | 1.08% (inactive) | – |
| CC1CCC(C(C)C)C(OC(=O)c2ccccc2N)C1 (stereo not given) | -0.526% (inactive) | – |
| CCC1(CC)C(=O)NC(=O)N(C)C1=O | -1.95% (inactive) | – |
| NCC(O)c1cccc(O)c1 (stereo not given) | 0.488% (inactive) | – |

Tested on: not listed separately
Assay: S16 Schwann cell viability assay (CellTiter-Glo assay) (AID 624031);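 further: cellular ATP luminescence as a viability measure; plate controls were DMSO-treated cells for no effect and cell-free wells for full effect; nearly all actives have a fitted effect of over 70% in size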
Details: S16 rat Schwann cells viability, 24 h; series mostly up to 57.5 µM; activity change, negative = cytotoxicity: at the top concentration
Method in brief: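 Native S16 rat Schwann cells, 500-750 cells/well in DMEM with 10% FBS, dosed with compound after overnight culture and incubated 24h at 37 degree Celsius/5% CO2. Viability by CellTiter-Glo luminescence; % activity normalized to no-cell wells and DMSO-treated cells.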

| Structure (SMILES) | activity change, negative = cytotoxicity | Potency |
| --- | --- | --- |
| [N-]=[N+]=CC(=O)OCC(N)C(=O)O (stereo not given) | 7.17% (inactive) | – |
| C[N+]1(C)CCCCC1COC(=O)C(O)(c1ccccc1)c1ccccc1 (stereo not given) | -20.7% (inactive) | – |
| N#CC1(N2CCCCC2)CCCCC1 | -2.27% (inactive) | – |
| FC(F)OC(F)(F)C(F)Cl (stereo not given) | -13.6% (inactive) | – |
| S=C(S)N1CCNCC1 | 0% (inactive) | – |
| CNC1(c2ccccc2Cl)CCCCC1=O (stereo not given) | – | inactive |
| CCON=O | -27.3% (inactive) | – |
| O=C(OCCN1CCCCC1)C(O)(c1ccccc1)c1ccccc1 | -18.8% (inactive) | – |
| CCOc1ccc2c3c1O[C@H]1[C@@H](O)C=C[C@H]4[C@@H](C2)N(C)CC[C@@]341 | -18.9% (inactive) | – |
| O=P(O)(O)C(Cl)(Cl)P(=O)(O)O | -17.3% (inactive) | – |
| C=CCN1CC[C@]23c4c5ccc(O)c4O[C@H]2[C@@H](O)C=C[C@H]3[C@H]1C5 | 0% (inactive) | – |
| CC1CCC(C(C)C)C(OC(=O)c2ccccc2N)C1 (stereo not given) | -3.78% (inactive) | – |
| CCC1(CC)C(=O)NC(=O)N(C)C1=O | -12.1% (inactive) | – |
| NCC(O)c1cccc(O)c1 (stereo not given) | 7.98% (inactive) | – |
